Laboratory results: PubChem BioAssay (NCI)
About 83,000 compounds went through this panel and 20% of them were active in at least one assay; those are over-represented in the sample as a whole.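 Each cell line was grown in a 96-well plate and treated with one concentration of compound for 48 hours. Values below 10 were considered active.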 Unmarked numbers belong to inactive results. The source made the active and inactive calls.

Key:
Experiment in all cases: NCI-60 one-dose screen, 48 h (100 = growth as untreated, 0 = no growth, -100 = all killed)
Conditions in all cases: 10 µM
NCI-H23 lung = system: NCI-H23 lung
NCI-H226 lung = system: NCI-H226 lung
NCI-H460 lung = system: NCI-H460 lung
HOP-92 NSCLC = system: HOP-92 NSCLC
NCI-H522 lung = system: NCI-H522 lung
A549/ATCC NSCLC = system: A549/ATCC NSCLC
786-0 renal = system: 786-0 renal
COLO 205 colon = system: COLO 205 colon
DU-145 prostate = system: DU-145 prostate
K-562 leukemia = system: K-562 leukemia
MALME-3M melanoma = system: MALME-3M melanoma
MDA-MB-231 breast = system: MDA-MB-231 breast
RXF 393 renal = system: RXF 393 renal
SF-268 CNS = system: SF-268 CNS
SF-295 CNS = system: SF-295 CNS
SF-539 CNS = system: SF-539 CNS
UACC-257 melanoma = system: UACC-257 melanoma
M14 melanoma = system: M14 melanoma
HOP-62 NSCLC = system: HOP-62 NSCLC

SMILES	growth (NCI-H23 lung)	growth (NCI-H226 lung)	growth (NCI-H460 lung)	growth (HOP-92 NSCLC)	growth (NCI-H522 lung)	growth (A549/ATCC NSCLC)	growth (786-0 renal)	growth (COLO 205 colon)	growth (DU-145 prostate)	growth (K-562 leukemia)	growth (MALME-3M melanoma)	growth (MDA-MB-231 breast)	growth (RXF 393 renal)	growth (SF-268 CNS)	growth (SF-295 CNS)	growth (SF-539 CNS)	growth (UACC-257 melanoma)	growth (M14 melanoma)	growth (HOP-62 NSCLC)
CCc1ccc(C2=NN(c3ccc(S(C)(=O)=O)cc3)C(=O)CC2)cc1	-4.83% (active)	69.1%	10.5%	68.6%	-1.27% (active)	35.6%	36.4%	22.5%	21.3%	10.4%	38.8%	55.5%	27.4%	42.8%	9.24% (active)	15.1%	59.1%	5.99% (active)	–
COC(=O)C1OC1c1cc([N+](=O)[O-])ccc1OC (stereo unspecified)	93%	100%	109%	106%	110%	103%	104%	111%	109%	95.5%	102%	123%	99.8%	102%	100%	98.4%	117%	95%	–
Cc1c(Cl)cccc1NC(=O)CCCl	105%	95.3%	102%	103%	91%	92.8%	103%	107%	106%	88.2%	108%	121%	112%	97.8%	106%	102%	89.2%	97%	–
CCCCCCCCCCOC(c1ccccc1)c1ccccc1	83%	85.5%	101%	103%	75.8%	83.6%	98%	104%	105%	85.6%	95.7%	88.4%	94.2%	94.2%	89.6%	102%	102%	90.9%	–
O=C(N/N=C/c1ccc(Cl)cc1)c1ccccc1Nc1cccc(C(F)(F)F)c1	91.2%	81.2%	–	73.7%	77.9%	–	86%	108%	–	59.9%	–	74.5%	–	84.6%	86.8%	48.9%	96.9%	91.5%	72.9%
CC1=CC2C(C(O)CC3(C)C2CC(C)C32OCOC23COCO3)C2(C)C/C(=C/O)C(=O)C=C12 (stereo unspecified)	-0.378% (active)	78.4%	7.96% (active)	94.1%	-26.7% (active)	41.8%	58.8%	-14.4% (active)	44.1%	2.43% (active)	15.5%	18%	26.1%	24.8%	79.5%	41.5%	78.2%	18.7%	–
COc1ccc(-c2cc(-c3ccccc3)nc(SCCCCCCC(=O)NO)n2)cc1	50.9%	72.3%	–	49.3%	18.8%	50.1%	79.8%	44.8%	60%	26.7%	20.3%	68.9%	22.1%	97.4%	67.4%	73.2%	49.5%	48.2%	57.2%
O=[N+]([O-])c1ccc(NCSc2ccc(Cl)cc2)cc1	99.4%	112%	–	98.2%	86.5%	96.3%	93.4%	103%	98.3%	86.9%	–	94.3%	103%	94.1%	105%	99.7%	101%	109%	109%
Fc1ccc(C(c2ccc(F)cc2)C(Cl)Cl)cc1	100%	105%	–	75.8%	93.8%	102%	95.7%	108%	104%	91.2%	–	92.4%	86.9%	110%	105%	106%	111%	103%	115%
